Screening data as filed in PubChem.
Shown are actives, neighbours in structure and some others; about 1.5% of the full set was active somewhere.
IDE cell activ: IDE (human) activation, cell-based. P14735. HEK cells, FAbeta-B cleavage, fluorescence polarization; 0% vehicle, 100% cell-free pure enzyme wells. activation, % at 5.96 µM. hit rate 0.073% among 340,000. AID 493087;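 active means activation above the mean of all tested compounds plus 3 SD, set per screening campaign, cut at about 17% in these data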
CRFR2-BP ag: CRF-BP/CRF-R2 complex agonism; HEK293 CRF-R2/CRF-BP, calcium dye fluorescence (FLIPR); percent of saturating CRF peptide response; activation, % at 13.2 µM; hit rate 0.46% among 350,000; AID 588473;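 active means activation of at least 50%, plus an integration ratio under a set limit after plate pattern correction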;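 further: plate controls were neutral control wells without compound for no effect and CRF at EC100 for full effect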
IDE cell inh: cellular human IDE inhibition | hit rate 0.41% among 320,000 | inhibition, % at 5.59 µM | HEK cells, FAbetaB cleavage, fluorescence polarization;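 active means percent inhibition above the average of all tested compounds plus 3 SD, set per screening campaign, cut at about 16% in these data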;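 further: IDE supplied by intact live HEK cells; FP after avidin binding of uncleaved biotin substrate so inhibition keeps polarization high; 0% = DMSO wells and 100% = 60 µM reference IDE inhibitor Ii1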
RTF Ca sens act: cardiac RTF calcium sensitization; P19429+P45379; IANBD-labeled TnC RTF fluorescence at EC20 calcium; 0% EC20 calcium, 100% full calcium; activation, % at 7.2 µM; hit rate 0.24% among 340,000;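 active means activation above the mean over all tested compounds plus 3 SD, cut at about 30% in these data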;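 further: rise in fluorescence read as greater calcium sensitivity of cardiac thin filaments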
CRFR2-BP antag: antagonists of CRF-binding protein/CRF-R2 receptor complex; HEK293 CRF-R2/CRF-BP, CRF-induced calcium fluorescence; inhibition, % at 11.8 µM; hit rate 0.59% among 350,000; AID 588475;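 active means inhibition of the ligand-induced calcium signal above about 50% at the single tested concentration, limit read from the data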
RTF Ca sens inh: cardiac RTF calcium desensitization | P19429+P45379 | IANBD-labeled cardiac RTF, Ca2+ fluorescence | inhibition, % at 7.15 µM | hit rate 0.12% among 340,000 | AID 493244;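 active means inhibition above the mean inhibition of all tested compounds plus 3 SD, cut at about 17% in these data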;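 further: assay run at fixed EC70 calcium of 1.6 mM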
IDE inh confirm: confirmation of human insulin-degrading enzyme inhibitors in cells; shares compounds with IDE cell inh; AID 435028; HEK cells, FAbetaB cleavage, fluorescence polarization; hit rate 51% among 1,200; inhibition, % at 5.59 µM;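 active means mean inhibition across triplicate wells above the cutoff set by the earlier primary insulin-degrading enzyme screen, cut at about 16% in these data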;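 further: 0% = DMSO wells and 100% = 60 µM reference IDE inhibitor Ii1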
HEK293 tox: kills HEK cells in IDE inhibitor counter-screen; shares compounds with IDE cell inh; HEK293 cytotoxicity, ATP luminescence; inhibition, % at 5.59 µM; hit rate 28% among 1,200; AID 449730; in the data active means inhibition above about 22%;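 further: 0% = vehicle wells and 100% = reference cytotoxic drug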
RTF Ca inh conf: cardiac RTF calcium sensitivity inhibition, confirmation | hit rate 8% among 360 | reconstituted cardiac thin filaments, calcium sensitivity fluorescence | shares compounds with RTF Ca sens inh | inhibition, % at 7.15 µM; in the data active means inhibition above about 18%
The depositor's hits bear a star; . = not tested or not shown.

SMILES	IDE cell activ	CRFR2-BP ag	IDE cell inh	RTF Ca sens act	CRFR2-BP antag	RTF Ca sens inh	RTF Ca inh conf	others
Nc1nc(-c2ccccc2)c(N=Nc2ccccc2Cl)s1	6.5	-0.8	-4.6	5.9	16.6	21.6*	0.4
COc1cc(/C=C2\SC(=S)N(C(C(=O)O)c3ccccc3)C2=O)cc(OC)c1OC (stereo unspecified)	2.8	2.2	3.6	11.0	-0.1	28.0*	-3.6
Cc1ccc(N2CCOCC2)c2c1C(=O)c1ccccc1C2=O	7.0	-1.4	-4.5	0.0	6.9	-1.4	.
Cc1csc2c(N3CCN(C(=O)Nc4ccc(Cl)c(Cl)c4)CC3)ncnc12	-20.6	-1.1	21.2*	2.6	-8.2	-7.0	.	IDE inh confirm=8.9;HEK293 tox=9.4
COc1ccc(C)cc1NC(=O)CN1C(=O)COc2ccc(S(=O)(=O)N3CCCCC3)cc21	3.2	-1.8	2.6	-2.1	-28.9	-7.1	.
Cc1ccnc2nc(C(=O)OCC(=O)NC(=O)NCc3ccco3)nn12	3.8	0.1	7.8	1.6	-5.3	0.2	.
COc1ccccc1N1CCN(C(=O)Nc2cccc(Cl)c2)CC1	2.3	-2.6	2.4	-3.5	-37.0	1.2	.
Cc1noc(C)c1COc1ccccc1C(=O)N(C)CC(=O)Nc1ccc(F)cc1	2.9	-0.2	-4.8	-4.5	2.7	-2.1	.
COc1ccc(-c2nnc(SCc3c(C)noc3C)o2)cc1	5.2	-1.6	-1.0	0.3	-3.3	18.2*	-3.6
Cc1ccccc1NC(=O)c1cc(S(=O)(=O)c2ccccc2)ccc1Cl	-3.6	-2.6	3.0	7.1	9.3	-2.7	.
COc1cc(/C=C2\S/C(=N/S(=O)(=O)c3ccc(C)cc3)NC2=O)c([N+](=O)[O-])cc1OC	-3.8	1.1	-2.2	2.9	43.2	-6.9	.
N#Cc1ccc2c(=O)n(-c3ccccc3)sc2c1	.	11.2	.	.	2.4	.	.
O=C(O)c1[nH]c2ccccc2c1C(c1cc(Cl)cc([N+](=O)[O-])c1O)c1c(C(=O)O)[nH]c2ccccc12	5.7	-2.1	-2.8	-23.0	-10.4	21.6*	7.4
COc1cc(CNC2CCCC2)cc(OC)c1	3.1	0.3	3.2	-2.1	1.9	17.7*	-1.9
Cc1ccc(NCC(=O)Nc2cccc(F)c2)cc1S(=O)(=O)N1CCCCCC1	2.9	-4.3	1.1	2.0	8.3	-15.9	.
CC(C)NC(=S)N/N=C/c1ccccc1[N+](=O)[O-]	0.2	1.0	-3.2	-0.4	15.4	6.1	.
CCOc1ccc(-n2c(C)nc(O)c2N=Nc2ccccc2)cc1	7.9	1.0	-3.2	8.3	-20.5	-4.0	.
O=C(NCc1ccco1)c1ccccc1NS(=O)(=O)c1ccc(Cl)s1	-1.4	14.8	2.2	11.3	20.2	-14.2	.
O=C1CSC(c2cccc([N+](=O)[O-])c2)N1c1c(F)cccc1F (stereo unspecified)	5.4	-2.5	8.4	2.7	1.2	21.5*	-5.6
COc1cc(-c2nnc(SCc3cc(=O)oc4cc(O)c(O)cc34)o2)cc(OC)c1OC	-6.8	-1.4	-4.3	-30.9	4.9	29.9*	17.2*
O=C(NCCN1CCCCC1)Nc1ccc(F)cc1F	-0.2	-0.9	-2.8	8.9	3.5	-3.9	.
Cc1ccc2nc(-c3ccc(SCC(=O)Nc4ccc5c(c4)OCCO5)nc3)[nH]c2c1	-3.7	-2.5	7.6	-3.0	10.6	-0.2	.
Cc1ccccc1NC(=O)c1sc(NC(=O)COc2ccccc2)c(C#N)c1C	1.0	36.1	-1.2	-0.8	41.1	17.6*	-3.0
Nc1c(S(=O)(=O)c2cccs2)c2nc3ccccc3nc2n1/N=C/c1cccc(O)c1	-0.1	0.1	5.3	-5.8	10.5	20.1*	6.0
CCCCN(C)CCC(=O)Nc1ccc(F)c(F)c1	2.7	1.7	0.1	-3.0	-15.6	17.1*	0.6
SMILES	IDE cell activ	CRFR2-BP ag	IDE cell inh	RTF Ca sens act	CRFR2-BP antag	RTF Ca sens inh	RTF Ca inh conf	others
COCCn1c(SCC(=O)Nc2ccc(NC(C)=O)cc2)nc2c([nH]c3ccccc32)c1=O	-2.7	-0.5	-2.1	0.1	2.5	19.0*	-5.2
COc1ccc(C2=NOC(C(=O)NCCCn3ccnc3)C2)cc1 (stereo unspecified)	2.4	0.2	-1.0	1.3	-12.4	18.1*	-6.1
CCCOc1ccc(NC(=O)c2c(-c3ccccc3)noc2C)cc1	0.5	-0.2	5.0	1.6	3.9	-1.4	.
COc1ccc(/C=C/C(=O)Nc2cc(C(F)(F)F)ccc2Cl)cc1OC	-8.5	-1.3	8.5	-12.7	-4.6	-3.4	.
CN(NC(=O)COc1ccccc1)C1=NS(=O)(=O)c2ccccc21	3.9	-1.4	6.7	2.5	21.7	29.9*	-3.5
CCSc1cc(N2CCCC2)nc(-c2ccc(C)cc2)n1	0.7	5.2	0.8	0.5	-77.1	-3.9	.
C=CC[n+]1c(/C=C2\C=Cc3cc(C)ccc3N2CC)ccc2ccccc21	0.4	0.2	6.1	-5.1	5.6	-4.6	.
O=C(Nc1nccs1)c1ccc(-c2ccc(F)cc2)o1	-6.1	-1.1	3.6	-3.5	0.8	17.1*	-5.5
Cc1ccc(NC(=O)Cn2nnc3ccccc3c2=O)cc1C	8.2	-1.2	-0.2	-0.6	0.9	18.3*	-6.3
O=C(O)c1ccc(-n2cccc2/C=C2/SC(=O)N(CC(=O)N3CCCC3)C2=O)cc1	5.8	0.2	2.8	-8.4	19.1	26.0*	7.6
O=C(CSc1nnc(-c2ccco2)n1-c1ccccc1Cl)Nc1cccc(C(=O)O)c1	6.1	-0.5	3.8	-2.0	13.2	4.4	.
CC(=O)Nc1ccc2ccccc2c1	7.8	2.7	7.5	-7.7	19.3	23.6*	-1.7
Oc1cccc2ccc[n+](CC(O)Cn3c4ccccc4c4ccccc43)c12 (stereo unspecified)	1.8	-2.6	3.0	5.4	5.6	18.5*	-1.1
C=CCN=C1CCCc2c1[nH]c1ccc(C)cc21	-0.8	-1.2	-0.3	-3.5	10.6	3.8	.
COc1ccc(OC)c(-n2c(SCC(=O)N3CCc4ccccc43)nc3c(c2=O)SCC3)c1	-1.9	1.1	6.1	1.1	21.9	39.8*	-3.1
CC[C@@H](C)[C@@H](C(=O)N1CCNCC1)n1cc(CCC(=O)O)nn1	5.3	-0.5	-3.4	2.3	1.9	-23.3	.
